In PubChem BioAssay (NCATS) one finds max response, Potency and outcome data, which are given here for eleven compounds.

Where “and” joins values, the source holds several entries; their conditions need not be identical. Equal entries are not always repeated. Unmarked numbers belong to inactive results. Inconclusive results are not listed. Calls of active or inactive are those of the source. Unless noted, calls come from the whole dose curve; as a rule, active = well fitted curve in the direction sought with a large enough effect; inconclusive = small, poorly fitted or top-dose-only effect, or another doubt; inactive = no such curve, though single readings can be large; an effect the other way counts as inactive or inconclusive.

A short description of assay [1]: qHTS Assay for Identifying Gametocytocidal Compounds (AID 743244).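 Note: % is set by controls: 0 for no effect and ±100 for the full control effect; actives lower the fluorescent signal which means gametocytes are killed.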 The following applies: P. falciparum 3D7 stage III-V gametocytes, alamarBlue, 72 h; max response: stronger effect = lower value. The procedure, abridged:
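Compounds are pinned into medium, gametocytes (stage III–V, 3D7, 20,000 cells/well) added, and plates held 72 h at 37 °C in 5% CO2. AlamarBlue follows for 24 h before fluorescence reading.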
In general terms: Quantitative high-throughput screening tests each substance at several concentrations.

The nature of assay [2]: qHTS assay for measurement of the activity of small molecule inhibitors on Zika virus induced Caspase-3 activity in human iPSC derived neural progenitor cells (hNPCs) (AID 1224857). Note: nearly all actives have a fitted effect of over 65% in size. Note: potency is the fitted concentration of half-maximal effect. The procedure, abridged: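 Pretreat hNPCs with compound 1 h; infect ZIKV 2 FFU/cell; 6 h 37 C, 5% CO2; Caspase-Glo 3/7, 30 min RT; luminescence; normalize to no-virus and virus-only wells.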
A short description of assay [3]: qHTS assay for measurement of the activity of small molecule inhibitors on Zika virus induced Caspase-3 activity in human astrocytoma cells (AID 1224859).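 Note: plate controls were ZIKV-infected untreated cells for no effect and uninfected cells for full effect.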 The procedure, abridged:
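Human SNB-19 astrocytoma cells in RPMI 1640 with 10% FBS receive compound one hour ahead of Zika virus at 2 FFU/cell. After 6 h infection, caspase-3/7 activity is detected by Caspase-Glo luminescence.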

A short description of assay [4]: P-glycoprotein substrates identified in KB-8-5-11 adenocarcinoma cell line, qHTS therapeutic library screen (AID 1346987). Note: series mostly up to about 44 µM; % is set by controls: 0 for no effect and ±100 for the full control effect; nearly all actives have a fitted effect of over 65% in size. Summed up: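 Compounds are pinned in dose-response onto KB-8-5-11 cells (500 cells/well, colchicine-free medium) and left 72 h at 37 degree C. CellTiter-Glo luminescence then yields AC50 values.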
The nature of assay [5]: qHTS assay for small molecule agonists of the antioxidant response element (ARE) signaling pathway measured by Nrf2-dependant transcriptional activity (AID 720636; active = well fitted curve in the direction sought with a large enough effect in the repeat runs; an effect the other way counts as inactive or inconclusive;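 note: HepG2 cells with an ARE-driven luciferase reporter; % of control where 0% means no effect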). Summed up:
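First, ARE-luc HepG2 cells attached for 6 hr at 37 C in 1% dialyzed FBS medium. Next, compound or DMSO was added and incubated 16 hr. Finally, ONE-Glo reagent was added and luminescence measured after 30 min.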

A short description of assay [6]: qHTS assay for small molecule agonists of the antioxidant response element (ARE) signaling pathway measured by Nrf2-dependant transcriptional activity - cell viability counter screen (AID 720653; active = well fitted curve in the direction sought with a large enough effect in the repeat runs; an effect the other way counts as inactive or inconclusive; note: % is set by controls: 0 for no effect and ±100 for the full control effect). As to conditions: ARE-bla HepG2 viability, CellTiter-Glo ATP luminescence, 16 h; max response: stronger effect = lower value. The procedure, abridged: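 ARE-bla HepG2 cells (2,000/well) rested 5 hrs at 37C/5% CO2, then exposed to compounds in DMSO for 16 hrs. Viability was read in the same wells as intracellular ATP by luminescence, 30 min at room temperature after reagent addition.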

The nature of assay [7]: qHTS assay for cell viability of HEK293 cells (AID 743288). Note: % is set by controls: 0 for no effect and ±100 for the full control effect; nearly all actives have a fitted effect of over 50% in size. The following applies: ATP luminescence (CellTiter-Glo), 18 h, stronger effect = lower value. Summed up: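 HEK293, 18 h, 37 C, ATP luminescence. Cells at 2,000/well were allowed at least 5 h to settle before dosing; CellTiter-Glo developed 30 min at RT.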
Assay [8] can be described thus: qHTS assay for cell viability of the p53RE-bla HCT-116 cell line (AID 743292). Note: % is set by controls: 0 for no effect and ±100 for the full control effect; nearly all actives have a fitted effect of over 55% in size. Summed up: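 Quantitative high-throughput format: compounds in DMSO were pinned onto p53RE-bla HCT-116 cells (4,000/well) and incubated 16 h at 37 C. Total intracellular ATP, read by CellTiter-Glo luminescence, reflects viable cell number.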
Assay [9] deals with T1, Hexokinase-4 (Homo sapiens) + Glucokinase regulatory protein (Homo sapiens) (UniProt P35557+Q14397). Kind of assay: qHTS assay for inhibitors of recombinant human GCK-GKRP interaction: Diaphorase-coupled assay (AID 743205). Summed up:
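Signal derives from resorufin generated by diaphorase, linked to GCK turnover of glucose (5 mM) and ATP (0.4 mM). Enzyme complex was added after a 20-minute compound preincubation and monitored for 30 minutes.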

Assay [10] addresses T1, Hexokinase-4 (Homo sapiens) + Glucokinase regulatory protein (Homo sapiens). Kind of assay: qHTS assay for inhibitors of recombinant human GCK-GKRP interaction: ADP-Glo assay (AID 743206).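 Note: plate controls were DMSO plus enzyme for no effect and no enzyme for full effect.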 The procedure, abridged: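 Pin-transferred compounds meet a 15 nM GST-GCK/15 nM FLAG-GKRP/2 uM S6P mix (dispense concentrations). ATP is then added to 0.4 mM final with 5 mM glucose, and the reaction runs 60 min at room temperature. ADP is quantified luminescently.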

For assay [11] the target is unchanged. Kind of assay: qHTS assay for inhibitors of recombinant human GCK-GKRP interaction: HTRF assay (AID 743207).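 Note: 0% = DMSO with GCK present and -100% = DMSO wells lacking GCK.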 The procedure, abridged:
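Titration screening format: recombinant GST-GCK and FLAG-GKRP at 5 nM, S6P at 2 uM, labelled anti-tag antibodies, 60 min at RT, dual-wavelength HTRF readout.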

Assay [12] concerns the target Atrial natriuretic peptide receptor 1 (Homo sapiens) (UniProt P16066). As to the kind of experiment: Natriuretic polypeptide receptor (hNpr1) antagonism - Pilot screen (AID 1347049; calls by dose curve;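 note: HEK293 cells with hNpr1 and GloSensor cGMP luciferase stimulated by 0.1 nM hNppA; agonist-evoked cGMP luminescence read 20 min after hNppA addition; series mostly up to about 58 µM; % is set by controls: 0 for no effect and ±100 for the full control effect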). Summed up: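 Cells expressing receptor plus cGMP biosensor are seeded and incubated overnight at 37C, then loaded with GloSensor reagent (2% final) at room temperature for 2 h. Library compounds go on for 30 min. A pre-read precedes agonist (hNppA, 0.1 nM final) and a 20-min readout.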

T1 sequence (P35557 whole entry, looked up): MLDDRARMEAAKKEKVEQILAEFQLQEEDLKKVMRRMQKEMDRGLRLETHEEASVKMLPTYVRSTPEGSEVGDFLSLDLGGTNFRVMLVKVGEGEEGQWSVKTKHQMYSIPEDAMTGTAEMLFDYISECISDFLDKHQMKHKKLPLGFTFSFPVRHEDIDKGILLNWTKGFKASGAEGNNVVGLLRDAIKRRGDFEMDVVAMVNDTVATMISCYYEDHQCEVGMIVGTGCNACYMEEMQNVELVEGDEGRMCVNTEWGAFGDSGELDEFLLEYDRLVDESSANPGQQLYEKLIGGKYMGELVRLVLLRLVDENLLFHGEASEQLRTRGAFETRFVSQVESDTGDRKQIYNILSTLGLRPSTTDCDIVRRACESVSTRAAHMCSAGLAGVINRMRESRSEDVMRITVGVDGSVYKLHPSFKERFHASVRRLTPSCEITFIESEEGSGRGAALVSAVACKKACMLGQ
T1 sequence (Q14397 whole entry, looked up): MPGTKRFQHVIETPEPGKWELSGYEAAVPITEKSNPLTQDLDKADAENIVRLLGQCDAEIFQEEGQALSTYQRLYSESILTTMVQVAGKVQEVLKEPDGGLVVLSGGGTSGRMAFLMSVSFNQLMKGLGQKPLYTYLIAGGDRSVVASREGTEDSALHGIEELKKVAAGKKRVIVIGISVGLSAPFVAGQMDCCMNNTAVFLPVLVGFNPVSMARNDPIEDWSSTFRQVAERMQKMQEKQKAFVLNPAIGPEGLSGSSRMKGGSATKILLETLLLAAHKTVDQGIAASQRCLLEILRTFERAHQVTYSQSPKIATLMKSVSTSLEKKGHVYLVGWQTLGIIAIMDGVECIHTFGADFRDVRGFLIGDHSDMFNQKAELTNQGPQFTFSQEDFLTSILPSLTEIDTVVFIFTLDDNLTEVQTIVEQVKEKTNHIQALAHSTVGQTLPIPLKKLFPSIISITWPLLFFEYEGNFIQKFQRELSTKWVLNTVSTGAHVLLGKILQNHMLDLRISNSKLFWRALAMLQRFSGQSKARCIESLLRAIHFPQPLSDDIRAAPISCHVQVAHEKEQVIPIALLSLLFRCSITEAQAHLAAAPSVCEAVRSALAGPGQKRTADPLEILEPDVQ
Chain of Atrial natriuretic peptide receptor 1 (Homo sapiens) (P16066 whole entry, looked up): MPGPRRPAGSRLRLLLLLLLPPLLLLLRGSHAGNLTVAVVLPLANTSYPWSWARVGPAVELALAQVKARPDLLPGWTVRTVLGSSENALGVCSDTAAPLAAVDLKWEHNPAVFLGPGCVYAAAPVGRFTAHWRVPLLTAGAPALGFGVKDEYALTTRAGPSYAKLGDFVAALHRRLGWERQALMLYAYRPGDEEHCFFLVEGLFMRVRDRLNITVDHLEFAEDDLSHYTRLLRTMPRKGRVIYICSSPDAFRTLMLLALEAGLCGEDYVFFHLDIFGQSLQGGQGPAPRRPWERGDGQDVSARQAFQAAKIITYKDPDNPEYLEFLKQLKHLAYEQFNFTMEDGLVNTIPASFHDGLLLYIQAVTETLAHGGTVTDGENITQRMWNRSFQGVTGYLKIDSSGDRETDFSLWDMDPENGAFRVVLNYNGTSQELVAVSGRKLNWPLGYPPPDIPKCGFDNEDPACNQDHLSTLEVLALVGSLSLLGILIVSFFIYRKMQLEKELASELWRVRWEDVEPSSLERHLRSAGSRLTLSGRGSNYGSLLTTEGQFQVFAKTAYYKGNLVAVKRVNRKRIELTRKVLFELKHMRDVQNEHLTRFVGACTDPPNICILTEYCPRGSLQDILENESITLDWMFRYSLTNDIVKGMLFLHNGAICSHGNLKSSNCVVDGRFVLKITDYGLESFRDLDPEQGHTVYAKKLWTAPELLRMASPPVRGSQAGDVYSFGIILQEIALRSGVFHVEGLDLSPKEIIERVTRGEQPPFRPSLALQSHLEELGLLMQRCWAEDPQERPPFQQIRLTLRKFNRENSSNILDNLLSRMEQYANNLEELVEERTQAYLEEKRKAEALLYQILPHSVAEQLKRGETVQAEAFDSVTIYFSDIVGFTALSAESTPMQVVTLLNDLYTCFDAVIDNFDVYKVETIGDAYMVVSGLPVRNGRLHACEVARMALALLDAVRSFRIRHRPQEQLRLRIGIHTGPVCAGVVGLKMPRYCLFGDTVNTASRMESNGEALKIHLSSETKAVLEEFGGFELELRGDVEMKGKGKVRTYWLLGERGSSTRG

For the compound `CN(C(=O)C(Cl)Cl)c1ccc(OC(=O)c2ccco2)cc1`, the max response in assay [1] was 8.61%. Besides, the Potency result in assay [2] and in assay [4] was “inactive” throughout. Moreover, the call in assay [3] was inactive.
As for `CCOC(=O)Cn1cccc1-c1nc(-c2ccc(OC)cc2)c(-c2ccc(OC)cc2)s1`, the max response in assay [1] is 9.5%. Moreover, the Potency result in assay [2] and in assay [4] was “inactive” in each case. The outcome in [3] was inactive.
On to `O=C(O)[C@@H](O)[C@H](O)[C@H](O)[C@@H](O)C(=O)O`, for which the max response in [1] is 9.57%. Further, the Potency entry in assay [2] and in assay [4] was “inactive” in each case. Besides, in assay [3], the call was inactive.
Regarding `Cc1ncc(CO)c(CO)c1O`, the call in [5] and in assay [3] was inactive. The max response in [6] is -5.07%; in assay [1] it was -15.9%; in assay [7], -15.6%. Also, the Potency result in [8] and in assay [2] was “inactive” in each case.
As to `CC1(C)S[C@@H]2[C@H](NC(=O)C(c3ccccc3)S(=O)(=O)O)C(=O)N2[C@H]1C(=O)O` (stereo not given in full), in [1], the max response is -17.7%. The Potency result in assay [2] and in [4] was “inactive” throughout. In addition, the compound was called inactive in [3].
Take `Clc1ccc2c(c1)N=C(N1CCNCC1)c1ccccc1N2`: the result in assay [9], in assay [10], in [11] and in [3] was inactive. Moreover, the Potency entry in assay [2] and in assay [12] was “inactive” throughout.
In the case of `Cc1ccccc1C(=O)N1CC/C(=N\OS(=O)(=O)O)c2ccc(Cl)cc21`, in assay [1], the max response was 0.506%. Further, the Potency entry in [2] and in assay [4] was “inactive” each time. Further, in [3], the compound was called inactive.
For `CCN(CC)CCNC(=O)c1ccc(NS(C)(=O)=O)cc1`, the outcome in assay [9], in assay [10], in assay [11] and in assay [3] was inactive. The max response in [1] was -10.8%. The Potency result in [2] and in assay [12] was “inactive” in each case.
Consider `O=[N+]([O-])c1ccc(-c2nc(-c3ccc(F)cc3)c(-c3ccncc3)[nH]2)cc1`, for which the outcome in assay [9], in assay [10], in assay [11] and in assay [3] was inactive. The max response in assay [1] is -10.7%. For the same compound, the Potency result in assay [2] and in assay [12] was “inactive” in each case.
Regarding `CC(C)(C)c1ccc(O)c(O)c1`, the call in assay [5] and in assay [3] was inactive. Moreover, the max response in assay [6] was -2.01% and -13.6%; in [7] it was -4.72% and -5.96%. The Potency result in [8] was “inactive”. For the same compound, in assay [2], the Potency was 35.5 µM (active).
As for `OCCOCCN1CCN(C(c2ccccc2)c2ccc(Cl)cc2)CC1` (stereo not given), the compound was classed as inactive in [5] and in [3]. Besides, the values for the max response in assay [6], in [1] and in assay [7] were -5.74%, -10.6% and -17.9%, respectively. Also, the Potency entry in assay [8] and in assay [2] was “inactive” each time.
